In PubChem BioAssay AID686978 (National Center for Advancing Translational Sciences (NCATS), 2013):
“And” between values parts separate entries of the source, which are not always exact repeats. Equal values may be shown once. The campaign covered roughly 420,000 compounds. About 64,000 (15%) were called active. About 27% were inconclusive and are not listed. Calls follow the shape of the dose curve; as a rule, active = well fitted inhibition curve with a large enough effect; inconclusive = small, poorly fitted or top-dose-only effect; inactive = flat fitted curve, though single readings scatter. A selection follows. A structure can be active in one record and inactive in another.

Assay: qHTS for Inhibitors of human tyrosyl-DNA phosphodiesterase 1 (TDP1): qHTS in cells in absence of CPT; also: nearly all actives have a fitted effect of over 55% in size
Conditions: DT40 Tdp1-/- hTDP1 cells, no CPT, ATP luminescence, 48 h; activity change, negative = growth inhibition: at 46.2 µM (top of the series)
In short: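 A cellular qHTS used chicken DT40 cells lacking endogenous Tdp1 but carrying stably transfected human TDP1. Compounds were applied without camptothecin, and cell growth kinetics were judged by ATP-dependent luminescence after ≥48 hr.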
% is scaled to controls: 0 for no effect and ±100 for the full control effect; potency is read from the fitted curve at half-maximal effect.

Row | SMILES | Potency | activity change, negative = growth inhibition
1 | O=C(CN(C(=O)CNC(=O)c1cccs1)c1cccc(F)c1)NC1CCCCC1 | – | -5.97% (inactive)
2 | O=C1/C(=C\c2ccccc2Cl)SC(=S)N1CCC(=O)N1CCCc2ccccc21 | 14.6 µM (active) | –
3 | CN(Cc1ccccc1)C(=O)c1cc2c(=O)n(C)c3ccccc3c2s1 | – | -12.8% (inactive)
4 | O=C(C[C@H]1C(=O)N(c2ccc(F)c(F)c2)C[C@@H]1Cc1ccccc1)Nc1ccccc1 | inactive and 15.8 µM (active) | –
5 | c1ccc(C(=NNc2nc3ccccc3s2)c2ccccn2)cc1 | 0.13 µM (active) | –
6 | Cc1cccc(OP(=O)(Nc2c(C)n(C)n(-c3ccccc3)c2=O)Oc2cccc(C)c2)c1 | – | -7.24% (inactive)
7 | Cc1cc(=O)oc2c1ccc1ccccc12 | – | 10.2% (inactive)
8 | Cc1ccc(NC(=O)CNCc2ccccn2)cc1S(=O)(=O)N(C)C | – | -3.4% (inactive)
9 | Cc1cccc(NC(=S)NCc2ccc3[nH]c4c(c3c2)CCCC4)c1 | 18.4 µM (active) | –
10 | O=C(Cc1ccc(Br)cc1)N1CCN(c2ccccn2)CC1 | – | -23.2% (inactive)
11 | NS(=O)(=O)c1ccc(NC(=S)NNC(=O)c2cccs2)cc1 | – | -24.8% (inactive)
12 | CCN(c1ccccc1)S(=O)(=O)c1ccc(N)cc1 | – | -11.5% (inactive)
13 | O=C(NCC(O)c1ccc([N+](=O)[O-])cc1)C1CCCCC1 (stereo not drawn) | – | 13.8% (inactive)
14 | CCOC(=O)c1ccc(NC(=O)c2c(NCc3cccs3)sc3c2CCCC3)cc1 | 20.6 µM (active) | –
15 | O=S1(=O)CCO[C@H]2Cc3ccccc3[C@H]2N1Cc1ccccc1 | – | -21.9% (inactive)
16 | O=C(NCc1ccco1)/C(=C\c1cccc([N+](=O)[O-])c1)NC(=O)c1ccco1 | – | 17.9% (inactive)
17 | CC1(C)CC(CNCCC(c2ccc(F)cc2)c2ccco2)CCO1 (stereo not drawn) | 14.6 µM (active) | –
18 | Clc1ccc(-c2nnc(-c3ccccc3)nc2N2CCSCC2)cc1 | 14.6 µM (active) | –
19 | O=C1C2C3C=CC(C3)C2C(=O)N1c1ncc([N+](=O)[O-])s1 (stereo not drawn) | inactive | –
20 | CCOc1ccccc1NC(=O)Nc1cc(OC)ccc1OC | – | 0.675% (inactive)
21 | COc1cccc(C(NC(C)=O)c2nc(-c3ccccc3OC)cs2)c1 (stereo not drawn) | – | -25.4% (inactive)

Row | SMILES | Potency | activity change, negative = growth inhibition
22 | c1ccc(-c2csc(N3CCc4ccccc4C3)n2)cc1 | – | -1.48% (inactive)
23 | CC(C)=C1C2CCC1C1C(=O)N(NC(=O)c3ccco3)C(=O)C21 (stereo not drawn) | – | -5.27% (inactive)
24 | COC(=O)[C@]1(S(=O)(=O)c2ccccc2)C[C@@H]2ON=C(c3ccc(OC)cc3)[C@@H]2C1 | – | -18.7% (inactive)
25 | Cc1cccc(NS(=O)(=O)c2cc(Cl)ccc2Cl)n1 | – | -14.9% (inactive)
26 | CN1CCN(C(=O)CCc2ncc(C(F)(F)F)cc2Cl)CC1 | – | -0.628% (inactive)
27 | FC(F)(F)c1nnc2sc(-c3ccco3)nn12 | – | 15.9% (inactive)
28 | CCN(CC)c1ccc(/C=N/NC(=O)c2cnccn2)c(O)c1 | 4.11 µM (active) | –
29 | COc1cccc(-n2c(Cc3cc(=O)[nH]c(=O)[nH]3)nnc2SCC(=O)Nc2ccccc2)c1 | – | 0.566% (inactive)
30 | COc1ccc(C(C)C)cc1S(=O)(=O)Nc1ncn[nH]1 | – | 6.42% (inactive)
31 | COCCNc1ncnc2c1ncn2[C@H]1CN(CCN2CCOCC2)C[C@@H](CO)O1 | – | -0.749% (inactive)
32 | O=C(CC(NS(=O)(=O)c1ccc(Cl)cc1)c1ccco1)NC1CCCC1 (stereo not drawn) | – | -3.48% (inactive)
33 | Clc1ccc(-n2nnnc2-c2cnc(-c3ccccn3)nc2-c2cccs2)cc1 | 5.17 µM (active) | –
34 | COc1cc(OC)nc(N/N=C(\c2ccccc2)c2ccncc2)n1 | – | -24.4% (inactive)
35 | CCc1ccc(N2CC(C(=O)NC3=NCCS3)CC2=O)cc1 (stereo not drawn) | – | -21.1% (inactive)
36 | OCCC1CN(Cc2cccn2-c2nccs2)CCN1CCc1ccccc1 (stereo not drawn) | – | -21.4% (inactive)
37 | Cc1nc(COc2cc3oc(=O)cc(C)c3cc2Cl)cs1 | – | -27.1% (inactive)
38 | CSc1cc(C)n(-c2ccccc2C)c(=S)c1C(C)=O | – | -2.36% (inactive)
39 | Cc1ccc(S(=O)(=O)N2CCC(C(=O)OCC(=O)N3CC(=O)Nc4ccccc43)CC2)cc1 | – | -1.96% (inactive)
40 | COc1ccc(Cc2nnc(NC(=O)Cc3cccs3)s2)cc1 | – | -1.02% (inactive)
41 | CN(CCO)c1ccc(/C=N/Nc2nncc3ccccc23)cc1 | 14.6 µM (active) | –
42 | O=S(=O)(NCCc1ccc(Cl)cc1)c1cccs1 | – | -21.2% (inactive)

Row | SMILES | Potency | activity change, negative = growth inhibition
43 | Oc1ccc(CN2CCN(c3ncccn3)CC2)cc1 | – | 0.422% (inactive)
44 | COc1ccc(Cn2c(=O)cc(C)[nH]c2=S)cc1 | – | 12% (inactive)
45 | Cc1cc(O)c(NC(=O)c2ccc(C)c([N+](=O)[O-])c2)cc1C | – | -20.8% (inactive)
46 | Cc1nnc(SC(C)C(=O)c2c[nH]c3ccccc23)n1C1CC1 (stereo not drawn) | – | -23.9% (inactive)
47 | COCC(=O)N(C)C[C@H]1Oc2cc(Br)ccc2S(=O)(=O)N([C@H](C)CO)C[C@H]1C | – | -22.5% (inactive)
48 | COc1ccc(CN(C)C(=O)Cc2c[nH]c3ccccc23)c(OC)c1OC | – | -23.1% (inactive)
49 | C/C(=N/NC(=S)Nc1ccccc1)c1ccc2c(c1)OCO2 | 0.517 µM (active) | –
50 | COc1cc(OC)c(N(C)C(=O)c2cc3c(=O)oc4ccccc4c3s2)cc1Cl | – | -0.861% (inactive)
51 | O=C(O)c1ccccc1-c1ccccc1C(=O)Nc1nccs1 | – | 3.73% (inactive)
52 | CCOC(=O)c1c(C)[nH]c(CCC(=O)NCCCN2CCN(c3cc(C)ccc3C)CC2)c1C | 4.61 µM (active) | –
53 | Cc1cc(Cl)ccc1N1C(=O)CC(SCCC(=O)O)C1=O (stereo not drawn) | – | -7.11% (inactive)
54 | Cc1cccc(NC(=O)CSc2nnc(CCNC(=O)OC(C)(C)C)o2)c1C | – | -2.72% (inactive)
55 | O=c1c(-c2ccccc2)cnc2n1CCS2 | – | 19.4% (inactive)
56 | COC(=O)c1sc(NC(=O)c2csc3c2CCCC3)nc1C | 23.1 µM (active) | –
57 | CC(C)C(=O)Nc1ccc2c3c(cccc13)CC2 | – | -15.8% (inactive)
58 | O=C(NCCc1c[nH]c2ccccc12)C(=O)NCC1CCCO1 (stereo not drawn) | – | -19.7% (inactive)
59 | Cc1cc(=O)oc2cc(OC(C)C(=O)Nc3ccc(N4CCOCC4)cc3)ccc12 (stereo not drawn) | – | -14.8% (inactive)
60 | O=C1CCCCC1C(=O)c1ccccc1 (stereo not drawn) | – | 0.152% (inactive)
61 | Cc1cc(NC(=O)CSC2=NS(=O)(=O)c3cc(Cl)ccc3N2)no1 | – | 11.7% (inactive)
62 | COc1ccc(-c2cc(C)nc3nc(N)nn23)cc1 | – | -2.44% (inactive)
63 | COCCn1c(SCC(=O)Nc2nc(C)cs2)nnc1C(C)C | – | -9.21% (inactive)
